# Inconclusive results are not listed. Entries that show only a call come without a potency. Activity calls are given as the source filed them. Unless noted, the call rests on the fitted dose curve; in most records, active means well fitted curve in the direction sought with a large enough effect; inconclusive means small, poorly fitted or top-dose-only effect, or another doubt; inactive means no such curve, though single readings can be large; an effect the other way counts as inactive or inconclusive.
# Key:
# [1] = S16 Schwann cell viability assay (CellTiter-Glo assay) (AID 624031);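 further: native untransfected S16 rat Schwann cells; cellular ATP luminescence as a viability measure; nearly all actives have a fitted effect of over 70% in size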
# How it was run: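 Parental S16 cells, 24 h compound, 37 °C. ATP-luminescence viability; DMSO = 0% activity, empty wells as reference; curves classified by fit quality and efficacy.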
# [2] = S16 Schwann cell PMP22 intronic element beta-lactamase assay (AID 624044; calls by dose curve; further: nearly all actives have a fitted effect of over 15% in size)
# How it was run: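 Beta-lactamase reporter under a PMP22 intronic regulatory element in stable S16 rat Schwann cells; 24 h compound exposure. 460 nm blue signal normalized between DMSO (0%) and potassium clavulanate, with 535 nm FRET tracking viability; curves classed by r2 and response.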
# [3] = test system: 3D7; assay: qHTS profiling for inhibitors of Plasmodium falciparum proliferation (AID 504749); further: nearly all actives have a fitted effect of over 60% in size; further: potency means the concentration at half of the fitted maximal effect; details: P. falciparum in erythrocytes, SYBR Green DNA, 72 h; series mostly up to 12.8 µM
# How it was run: (§1)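 Each compound contacts P. falciparum-infected red blood cells for 72 h at 37 C; lysis buffer (Tris, EDTA, saponin, Triton X, SYBR Green I) is added and fluorescence measured next morning; values normalized to controls.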
# [4] = test system: AA1029; assay: as above; details: P. falciparum in erythrocytes, SYBR Green DNA, 72 h; series mostly up to 12.8 µM
# How it was run: as §1
# [5] = test system: ATS95; assay: as above; details: P. falciparum in erythrocytes, SYBR Green DNA, 72 h; series mostly up to 12.8 µM
# How it was run: as §1
# [6] = test system: CP252; assay: as above; details: P. falciparum in erythrocytes, SYBR Green DNA, 72 h; series mostly up to 12.8 µM
# How it was run: as §1
# [7] = test system: CP260; assay: as above; details: P. falciparum in erythrocytes, SYBR Green DNA, 72 h; series mostly up to 12.8 µM
# How it was run: as §1
# [8] = test system: CP265; assay: as above; details: P. falciparum in erythrocytes, SYBR Green DNA, 72 h; series mostly up to 12.8 µM
# How it was run: as §1
# [9] = test system: CP335; assay: as above; details: P. falciparum in erythrocytes, SYBR Green DNA, 72 h; series mostly up to 12.8 µM
# How it was run: as §1
# [10] = test system: Dd2; assay: as above; details: P. falciparum in erythrocytes, SYBR Green DNA, 72 h; series mostly up to 12.8 µM
# How it was run: as §1
# [11] = test system: ECU; assay: as above; details: P. falciparum in erythrocytes, SYBR Green DNA, 72 h; series mostly up to 12.8 µM
# How it was run: as §1
# [12] = test system: HB3; assay: as above; details: P. falciparum in erythrocytes, SYBR Green DNA, 72 h; series mostly up to 12.8 µM
# How it was run: as §1
# [13] = test system: ICS; assay: as above; details: P. falciparum in erythrocytes, SYBR Green DNA, 72 h; series mostly up to 12.8 µM
# How it was run: as §1
# [14] = test system: N140; assay: as above; details: P. falciparum in erythrocytes, SYBR Green DNA, 72 h; series mostly up to 12.8 µM
# How it was run: as §1
# [15] = test system: PAD; assay: as above; details: P. falciparum in erythrocytes, SYBR Green DNA, 72 h; series mostly up to 12.8 µM
# How it was run: as §1
# [16] = test system: PC26; assay: as above; details: P. falciparum in erythrocytes, SYBR Green DNA, 72 h; series mostly up to 12.8 µM
# How it was run: as §1
# [17] = test system: SC27B; assay: as above; details: P. falciparum in erythrocytes, SYBR Green DNA, 72 h; series mostly up to 12.8 µM
# How it was run: as §1
# [18] = test system: TAB109; assay: as above; details: P. falciparum in erythrocytes, SYBR Green DNA, 72 h; series mostly up to 12.8 µM
# How it was run: as §1
# [19] = test system: TAB165; assay: as above; details: P. falciparum in erythrocytes, SYBR Green DNA, 72 h; series mostly up to 12.8 µM
# How it was run: as §1
# [20] = test system: P93_24; assay: as above; details: P. falciparum in erythrocytes, SYBR Green DNA, 72 h; series mostly up to 12.8 µM
# How it was run: as §1
SMILES,outcome [1],Potency [2],Potency [3],Potency [4],Potency [5],Potency [6],Potency [7],Potency [8],Potency [9],Potency [10],Potency [11],Potency [12],Potency [13],Potency [14],Potency [15],Potency [16],Potency [17],Potency [18],Potency [19],Potency [20]
CC(C)Oc1ccc2c(=O)cc(-c3ccccc3)oc2c1,inactive,inactive,inactive,inactive,inactive,inactive,inactive,inactive,inactive,inactive,inactive,inactive,inactive,inactive,inactive,inactive,inactive,inactive,inactive,
N[C@@H]1C(O)OC(CO)C(O)C1O (some centres not stated),inactive,inactive,inactive,inactive,inactive,inactive,inactive,inactive,inactive,inactive,inactive,inactive,inactive,inactive,inactive,inactive,inactive,inactive,inactive,inactive
CCC1OC(=O)CC(O)C(C)[C@@H](O[C@@H]2OC(C)[C@H](O[C@@H]3C[C@@](C)(O)C(O)C(C)O3)C(N(C)C)C2O)[C@H](CC=O)CC(C)C(=O)/C=C/C(C)=C/[C@@H]1COC1OC(C)C(O)C(OC)[C@@H]1OC (some centres not stated),inactive,inactive,,,,,1.12 µM (active),,1.35 µM (active),0.891 µM (active),inactive,,2.82 µM (active),,,,,0.891 µM (active),,
CCC(C)C(=O)OC1CC(O)C=C2C=CC(C)C(CCC(O)CC(O)CC(=O)O)C21 (configuration not stated),inactive,inactive,inactive,inactive,inactive,inactive,inactive,inactive,inactive,inactive,inactive,inactive,inactive,inactive,inactive,inactive,inactive,inactive,inactive,inactive
CC[C@@]12CCCN3CCc4c(n(c5ccccc45)[C@](O)(C(=O)OC)C1)C32 (some centres not stated),inactive,,inactive,inactive,inactive,inactive,inactive,inactive,inactive,,inactive,inactive,,inactive,inactive,inactive,inactive,inactive,inactive,inactive
COC1CC(O[C@H]2/C(C)=C/CC3CC(C[C@]4(CCC(C)C(C5CCCCC5)O4)O3)OC(=O)[C@H]3C=C(C)/C(=N/O)C4OC/C(=C\C=C\[C@@H]2C)[C@@]43O)OC(C)C1O (some centres not stated),inactive,inactive,,,,,,,,inactive,,,12.6 µM (active),,,inactive,,,,
CC(=O)[C@]1(O)CCC2C3C=C(Cl)C4=CC(=O)C5CC5[C@@]4(C)C3CC[C@]21C (some centres not stated),inactive,inactive,inactive,inactive,inactive,inactive,inactive,inactive,inactive,inactive,inactive,inactive,inactive,inactive,inactive,inactive,inactive,inactive,inactive,inactive
COc1ccc(-c2cc(=O)c3c(O)cc(O[C@H]4OC(COC5OC(C)C(O)C(O)[C@H]5O)C(O)C(O)C4O)cc3o2)cc1O (some centres not stated),,inactive,inactive,inactive,inactive,inactive,inactive,inactive,inactive,inactive,inactive,inactive,inactive,inactive,inactive,inactive,inactive,inactive,inactive,inactive
CC(=O)O[C@@]1(C(C)=O)CCC2C3CC(C)C4=CC(=O)CC[C@@]4(C)C3CC[C@]21C (some centres not stated),,inactive,inactive,,,,,,,,,,,,,inactive,,,,
CC1(C)OC2CO[C@]3(COS(N)(=O)=O)OC(C)(C)OC3C2O1 (some centres not stated),inactive,inactive,inactive,inactive,inactive,inactive,inactive,inactive,inactive,inactive,inactive,inactive,inactive,inactive,inactive,inactive,inactive,inactive,inactive,inactive
C=Cc1c(C)/c2[n-]/c1=C\c1[n-]c(c(CC)c1C)/C=c1\[n-]c3c(c1C)C(=O)C(C(=O)[O-])C=3c1[n-]c(c(C)c1CCC(=O)[O-])\C=2.[Cu].[Na+].[Na+] (configuration not stated),inactive,inactive,inactive,,,,,inactive,,,,,,,,,,,,
CCCCCCCCCc1ccc(OCCOCCOCCOCCOCCOCCOCCOCCOCCO)cc1,,,,inactive,inactive,inactive,inactive,inactive,,,,,,,,,,inactive,7.08 µM (active),
CCC1OC(=O)C(C)[C@@H](O[C@H]2C[C@@](C)(OC)C(O)C(C)O2)C(C)[C@@H](O[C@@H]2OC(C)CC(N(C)C)C2O)[C@@](C)(O)CC(C)C(=O)[C@@H](C)C(O)[C@]1(C)O (some centres not stated),inactive,,inactive,inactive,inactive,inactive,inactive,inactive,,inactive,inactive,inactive,inactive,inactive,inactive,inactive,inactive,,inactive,inactive
NC(CCC(=O)N[C@@H](CS)C(=O)NCC(=O)O)C(=O)O (some centres not stated),,inactive,6.31 µM (active),,,,7.94 µM (active),7.94 µM (active),6.01 µM (active),5.01 µM (active),10 µM (active),3.16 µM (active),1.26 µM (active),4.47 µM (active),6.31 µM (active),12 µM (active),,4.47 µM (active),3.98 µM (active),3.16 µM (active)
COC1OC(CO)C(OC2OC(C(=O)O)C(OC3OC(COS(=O)(=O)O)C(OC4OC(C(=O)O)C(OC5OC(CO)C(OC6OC(C(=O)O)C(OC7OC(COS(=O)(=O)O)C(OC8OC(C(=O)O)=C[C@H](O)C8OS(=O)(=O)O)C(O)C7NC(C)=O)[C@@H](O)C6O)C(O)C5NC(C)=O)[C@@H](O)C4O)C(O)C3NC(C)=O)[C@@H](O)C2O)C(O)C1NC(C)=O (some centres not stated),,inactive,,,,,,,,,,,12.6 µM (active),,,,,,,
C[C@@]12C=CC(=O)C=C1CCC1C3CC(O)[C@@](O)(C(=O)CO)[C@]3(C)CC(O)[C@]12F (some centres not stated),,,inactive,inactive,inactive,inactive,inactive,inactive,inactive,inactive,inactive,inactive,inactive,inactive,inactive,inactive,inactive,inactive,inactive,inactive
CC1C2CCC3C4CC=C5CC(N(C)C)CC[C@@]5(C)C4CC[C@@]32CN1C (some centres not stated),inactive,,inactive,inactive,inactive,inactive,,inactive,inactive,inactive,inactive,inactive,inactive,inactive,inactive,inactive,inactive,,inactive,inactive
OCC1OC(n2cnc3c(=S)nc[nH]c32)C(O)C1O (configuration not stated),inactive,inactive,inactive,inactive,inactive,inactive,inactive,inactive,inactive,inactive,inactive,inactive,inactive,inactive,inactive,inactive,inactive,inactive,inactive,inactive
CC(=O)OCC(=O)[C@@]12OC3(CCCC3)OC1CC1C3CCC4=CC(=O)C=C[C@@]4(C)[C@]3(F)C(O)C[C@]12C (some centres not stated),inactive,inactive,,,,,,,,,,,12.6 µM (active),11.2 µM (active),,,,,,
CO[C@]12C(COC(N)=O)C3=C(C(=O)C(C)=C(N)C3=O)N1CC1NC12 (some centres not stated),,,,2 µM (active),1 µM (active),0.794 µM (active),,,,0.398 µM (active),1.41 µM (active),1 µM (active),0.355 µM (active),0.631 µM (active),0.631 µM (active),,1 µM (active),2.24 µM (active),0.447 µM (active),1 µM (active)
CCOC(=O)C1=CC(OC(CC)CC)C(NC(C)=O)C(N)C1 (configuration not stated),,inactive,inactive,inactive,inactive,inactive,inactive,inactive,inactive,inactive,inactive,inactive,,inactive,inactive,,inactive,inactive,inactive,inactive
CC(=O)OC1CCC2C3CCc4cc(O)ccc4C3CCC12C (configuration not stated),inactive,,inactive,inactive,inactive,inactive,inactive,inactive,inactive,inactive,inactive,inactive,,inactive,inactive,inactive,inactive,inactive,inactive,inactive
C[C@@]12CCC(=O)C=C1C=CC1C2CC[C@]2(C)C1CC[C@@]21CCC(=O)O1 (some centres not stated),inactive,inactive,inactive,inactive,inactive,inactive,inactive,inactive,inactive,inactive,inactive,inactive,,,inactive,inactive,inactive,,,inactive
CC1(C)S[C@H]2C(NC(=O)[C@@H](N)c3ccc(O)cc3)C(=O)N2[C@@H]1C(=O)O (some centres not stated),inactive,inactive,inactive,inactive,inactive,inactive,inactive,inactive,inactive,inactive,inactive,inactive,inactive,inactive,inactive,inactive,inactive,inactive,inactive,inactive
CCC(=O)O[C@@]1(C(=O)CCl)C(C)CC2C3CCC4=CC(=O)C=C[C@@]4(C)[C@]3(F)C(O)C[C@]21C (some centres not stated),inactive,inactive,,10 µM (active),11.2 µM (active),12.6 µM (active),10 µM (active),,10.7 µM (active),,,,10 µM (active),8.91 µM (active),7.94 µM (active),10.7 µM (active),,11.2 µM (active),,7.94 µM (active)
